# Experimental data from PubChem BioAssay.
# The source made the active and inactive calls. Unless noted, no rule for the calls is given here.
# Columns and labels:
# [1] = system: Wnt5a (protein binding on small-molecule microarray); assay: Wnt5a binders on small-molecule microarray, primary screen, biophysical, 635/667 nm fluorescence (AID 1142); conditions: 635 nm fluorescence, higher = more signal;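 also: fluorescence read at 667 nm with signal to noise per printed feature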
# [2] = cell viability in Huh7 cells, primary screen, cytotoxicity control for HCV replication inhibitor project, CellTiter-Glo luminescence, basal, 48 h (AID 1143); conditions: Huh7 HCV replicon, higher = more signal, called active from +8 up or from −8 down;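 also: Huh7 hepatoma cells carrying a hepatitis C replication reporter with no stimulus; test concentration not given here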
# [3] = P. aeruginosa biofilm formation inhibitors, primary screen, PAO1 strain, BacTiter-Glo luminescence, LB-PBS (AID 1144); conditions: 12 h, higher = more signal
# [4] = CREB reporter modulators without forskolin, primary screen, cell-based, PC12, CRE-LacZ reporter, unstimulated (AID 1145); conditions: no forskolin, luminescence, 4.5 h, higher = more signal, called active from +8 up or from −8 down
# [5] = CREB reporter modulators under forskolin, primary screen, cell-based, PC12, CRE-LacZ reporter, forskolin-stimulated (AID 1146); conditions: luminescence, 4.5 h, higher = more signal, called active from +8 up or from −8 down;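 also: PC12 cells with 6xCRE LacZ reporter stimulated by forskolin 10 µM; beta-galactosidase reporter signal reflecting CREB driven transcription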
# [6] = molecular target: Streptavidin (Streptomyces avidinii) (UniProt P22629); assay: streptavidin binders on small-molecule microarray, primary screen, artefact control for SMM compound annotation, biophysical, 635/667 nm fluorescence (AID 1147); conditions: streptavidin binding, higher = more signal;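 also: signal reflects streptavidin binding to arrayed compounds as a control protein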
# Sequence of Streptavidin (Streptomyces avidinii) (P22629 whole entry, looked up): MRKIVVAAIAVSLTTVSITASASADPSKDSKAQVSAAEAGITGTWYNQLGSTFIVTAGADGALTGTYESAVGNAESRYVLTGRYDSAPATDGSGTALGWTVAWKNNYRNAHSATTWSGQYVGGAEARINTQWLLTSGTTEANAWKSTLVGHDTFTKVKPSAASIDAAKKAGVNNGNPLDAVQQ
# [7] = small-molecule binders of probe aInhba, primary screen, biochemical, small-molecule microarray, 635/667 nm fluorescence (AID 1148); conditions: higher = more signal;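 also: score merges 667nm spot fluorescence with signal-to-noise for antibody binding to printed compounds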
# Torsin-1A (Homo sapiens) [8] = molecular target: Torsin-1A (Homo sapiens) (UniProt O14656); assay: torsin A binders from cell lysate, primary screen, small-molecule microarray, wild-type, 635/667 nm (AID 1149); conditions: COS7 hTOR1A-WT lysate, 635 nm fluorescence, higher = more signal
# Sequence of Torsin-1A (Homo sapiens) (O14656 whole entry, looked up): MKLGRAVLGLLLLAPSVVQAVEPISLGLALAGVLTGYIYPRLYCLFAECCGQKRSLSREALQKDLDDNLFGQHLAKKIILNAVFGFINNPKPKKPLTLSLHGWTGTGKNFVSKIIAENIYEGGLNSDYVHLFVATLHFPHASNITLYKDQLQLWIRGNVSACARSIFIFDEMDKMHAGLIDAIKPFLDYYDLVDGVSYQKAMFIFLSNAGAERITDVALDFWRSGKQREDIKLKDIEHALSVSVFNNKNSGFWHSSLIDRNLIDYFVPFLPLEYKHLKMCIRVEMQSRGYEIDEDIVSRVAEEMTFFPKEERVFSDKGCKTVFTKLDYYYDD
# Torsin-1A (Homo sapiens) [9] = molecular target: Torsin-1A (Homo sapiens) (UniProt O14656); assay: small-molecule binders of mutant TOR1A in lysate, primary screen, cell lysate, small-molecule microarray, COS7 lysate, 635/667 nm fluorescence (AID 1150); conditions: COS7 hTOR1A mutant lysate, 635 nm fluorescence, higher = more signal;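 also: score pools 667 nm emission and signal to noise measuring lysate protein binding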
# [10] = system: Sonic hedgehog protein (Shh); assay: small-molecule binders of Shh protein, primary screen, biochemical, small-molecule microarray, 635/667 nm fluorescence (AID 1151); conditions: small-molecule microarray binding, 635 nm fluorescence; higher = more signal;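 also: Shh protein binding to compounds spotted on small-molecule microarray slides; score combines spot fluorescence intensity with signal-to-noise across triplicate slides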
# [11] = E. coli DRC41 culture turbidity changes, primary screen, E. coli filamentation inducer project, strain DRC41, OD650, 48 h (AID 1152);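 also: E. coli MC1000 strain DRC41 lacking acrAB efflux pump and sulA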; conditions: E. coli DRC41 (acrAB sulA), higher = more signal, called active from +8 up or from −8 down
# [12] = small-molecule binders of probe aLefty1, primary screen, biochemical, small-molecule microarray, 635/667 nm fluorescence (AID 1153); conditions: higher = more signal;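 also: score merges spot fluorescence with signal-to-noise ratio from the scanned slide images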
# [13] = PSAC antagonists in infected red cells, primary screen, cell-based, P. falciparum Indochina, OD700, 1 h (AID 1154); conditions: P. falciparum Indochina infected RBC osmotic lysis, higher = more signal, called active from +8 up or from −8 down
# [14] = PSAC antagonists in infected red cells, primary screen, cell-based, P. falciparum Indochina, OD700, 2 h (AID 1155);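 also: lysis reports solute entry through the parasite surface anion channel PSAC; channel blockers reduce lysis of infected cells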; conditions: P. falciparum Indochina infected erythrocytes, osmotic lysis OD700; higher = more signal, called active from +8 up or from −8 down
# [15] = osmotic lysis modulators in infected erythrocytes, primary screen, PSAC antagonist project, cell-based, P. falciparum Indochina, OD700, 3 h (AID 1156); conditions: higher = more signal, called active from +8 up or from −8 down
# [16] = PSAC antagonists in infected red cells, primary screen, cell-based, P. falciparum Indochina, OD700, 18 h (AID 1157); conditions: P. falciparum Indochina infected erythrocytes, osmotic lysis OD700, 18 h; higher = more signal, called active from +8 up or from −8 down
# [17] = modulators of S6 phosphorylation in cells, primary screen, cell-based, A549, cytoblot, luminescence, serum-stimulated (AID 1158); conditions: A549 phospho-S6 cytoblot, 5 h, higher = more signal;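 also: serum-stimulated A549 lung adenocarcinoma cells; signal is phosphorylated S6 detected by cytoblot immunostaining with HRP secondary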
# [18] = molecular target: NADPH oxidase 2 (Homo sapiens) (UniProt P04839); assay: NOX2-dependent H2O2 signal modulators, primary screen, NOX inhibitor project, cell-based, HEK293-NOX2, PMA-stimulated, Amplex Red fluorescence (AID 1159); conditions: 45 min, higher = more signal, called active from +8 up or from −8 down; also: test concentration not given here
# Sequence of NADPH oxidase 2 (Homo sapiens) (P04839 whole entry, looked up): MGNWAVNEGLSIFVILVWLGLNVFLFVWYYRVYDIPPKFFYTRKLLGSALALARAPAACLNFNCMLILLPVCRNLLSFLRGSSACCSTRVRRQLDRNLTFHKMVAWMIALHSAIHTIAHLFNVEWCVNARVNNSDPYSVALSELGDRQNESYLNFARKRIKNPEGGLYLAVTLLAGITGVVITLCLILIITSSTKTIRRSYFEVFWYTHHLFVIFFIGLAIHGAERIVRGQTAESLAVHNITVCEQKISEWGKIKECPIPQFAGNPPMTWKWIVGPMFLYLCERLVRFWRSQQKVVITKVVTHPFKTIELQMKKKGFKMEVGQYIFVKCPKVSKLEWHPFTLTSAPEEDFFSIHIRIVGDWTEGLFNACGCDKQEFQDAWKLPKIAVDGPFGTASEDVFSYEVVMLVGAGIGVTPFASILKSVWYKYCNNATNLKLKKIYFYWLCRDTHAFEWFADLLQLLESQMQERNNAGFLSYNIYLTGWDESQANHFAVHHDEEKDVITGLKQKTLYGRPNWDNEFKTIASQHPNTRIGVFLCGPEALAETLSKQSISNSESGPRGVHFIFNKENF
# [19] = molecular target: NADPH oxidase 4 (Homo sapiens) (UniProt Q9NPH5); assay: NOX4-dependent H2O2 signal modulators, primary screen, NOX inhibitor project, cell-based, HEK293-NOX4, tetracycline-induced, Amplex Red fluorescence (AID 1160); conditions: 45 min, higher = more signal, called active from +8 up or from −8 down
# Sequence of NADPH oxidase 4 (Homo sapiens) (Q9NPH5 whole entry, looked up): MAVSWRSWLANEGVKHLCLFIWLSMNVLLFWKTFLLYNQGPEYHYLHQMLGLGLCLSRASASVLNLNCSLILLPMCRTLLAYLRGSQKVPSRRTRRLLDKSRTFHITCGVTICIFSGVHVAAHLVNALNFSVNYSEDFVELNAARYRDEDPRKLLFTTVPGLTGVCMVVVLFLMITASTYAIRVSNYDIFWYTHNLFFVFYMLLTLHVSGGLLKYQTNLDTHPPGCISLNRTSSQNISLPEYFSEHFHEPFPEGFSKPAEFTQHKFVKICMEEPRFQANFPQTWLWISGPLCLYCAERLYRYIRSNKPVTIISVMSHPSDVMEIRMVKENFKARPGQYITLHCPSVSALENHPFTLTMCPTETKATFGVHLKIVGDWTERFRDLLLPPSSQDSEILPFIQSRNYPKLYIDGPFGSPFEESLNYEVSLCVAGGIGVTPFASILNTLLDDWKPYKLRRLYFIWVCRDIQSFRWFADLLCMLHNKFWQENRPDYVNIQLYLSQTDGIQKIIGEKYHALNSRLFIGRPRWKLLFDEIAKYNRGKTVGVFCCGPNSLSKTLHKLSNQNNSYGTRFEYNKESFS
# [20] = molecular target: NADPH oxidase 5 (Homo sapiens) (UniProt Q96PH1); assay: NOX5-dependent H2O2 signal modulators, primary screen, NOX inhibitor project, cell-based, HEK293-NOX5, Amplex Red fluorescence (AID 1161); conditions: HEK293-NOX5, ionomycin, 45 min, higher = more signal
# Sequence of NADPH oxidase 5 (Homo sapiens) (Q96PH1 whole entry, looked up): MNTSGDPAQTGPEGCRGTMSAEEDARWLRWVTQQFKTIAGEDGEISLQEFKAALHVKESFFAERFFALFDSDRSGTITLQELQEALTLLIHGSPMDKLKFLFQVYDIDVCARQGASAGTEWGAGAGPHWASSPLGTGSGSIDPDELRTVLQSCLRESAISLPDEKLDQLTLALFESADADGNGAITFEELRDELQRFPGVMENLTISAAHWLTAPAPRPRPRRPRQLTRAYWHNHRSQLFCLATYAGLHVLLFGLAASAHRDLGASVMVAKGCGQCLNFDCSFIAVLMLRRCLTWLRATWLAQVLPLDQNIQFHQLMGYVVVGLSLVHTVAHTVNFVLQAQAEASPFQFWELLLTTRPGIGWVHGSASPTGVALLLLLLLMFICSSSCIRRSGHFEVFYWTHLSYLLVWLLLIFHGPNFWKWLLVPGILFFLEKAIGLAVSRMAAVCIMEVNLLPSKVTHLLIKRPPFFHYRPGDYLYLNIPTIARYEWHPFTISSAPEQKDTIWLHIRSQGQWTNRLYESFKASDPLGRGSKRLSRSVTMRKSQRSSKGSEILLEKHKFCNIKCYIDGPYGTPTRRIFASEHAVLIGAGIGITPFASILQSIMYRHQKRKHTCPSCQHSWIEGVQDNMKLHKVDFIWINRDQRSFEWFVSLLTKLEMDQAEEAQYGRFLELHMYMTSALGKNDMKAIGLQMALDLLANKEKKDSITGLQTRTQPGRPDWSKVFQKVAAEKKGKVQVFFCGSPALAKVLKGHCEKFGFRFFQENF
SMILES,composite z-score [1],z-score [2],z-score [3],z-score [4],z-score [5],composite z-score [6],composite z-score [7],composite z-score (Torsin-1A (Homo sapiens) [8]),composite z-score (Torsin-1A (Homo sapiens) [9]),composite z-score [10],z-score [11],composite z-score [12],z-score [13],z-score [14],z-score [15],z-score [16],z-score [17],z-score [18],z-score [19],z-score [20]
O=C1NC(=O)C2C1C=CC(C(O)c1cccs1)N2Nc1ccccn1 (stereo not given),0.0343,0.847 (inactive),-1.39 (inactive),-0.712 (inactive),-1.04 (inactive),-0.0099,-0.214,0.484,0.244,-0.0541,0.218 (inactive),-0.0035,0.624 (inactive),0.253 (inactive),-0.285 (inactive),0.853 (inactive),-0.726,0.659 (inactive),-1.32 (inactive),-0.795
O=c1cccc(-c2ccc3ccccc3c2)o1,-0.0955,-2.3 (inactive),0.787 (inactive),0.425 (inactive),0.0815 (inactive),0.351,-0.025,-0.0735,-0.0223,0.27,0.62 (inactive),-0.0035,25.4 (active),10 (active),-1.71 (inactive),1.1 (inactive),-0.38,-0.415 (inactive),-4.41 (inactive),-1.19
CC(C)CNC(=O)[C@@]1(C)c2ccccc2C(=O)N(C(C)C)[C@H]1c1ccc(CO)cc1,-0.16,1.09 (inactive),0.15 (inactive),-0.179 (inactive),-0.568 (inactive),-1.36,-0.187,-0.633,-1.63,-0.542,-0.144 (inactive),0.045,1.54 (inactive),0.344 (inactive),0.24 (inactive),-0.0642 (inactive),-0.53,-0.93 (inactive),0.227 (inactive),-0.85
O=C1C2C=CC(C(O)C3CC=CCC3)N(n3cnnc3)C2C(=O)N1Cc1ccccc1 (stereo not given),-0.149,0.227 (inactive),0.356 (inactive),0.332 (inactive),0.705 (inactive),0.0704,-0.128,0.187,-0.0519,-0.183,-1.37 (inactive),0.0455,1.36 (inactive),0.585 (inactive),0.576 (inactive),0.388 (inactive),-0.792,-0.621 (inactive),-1.61 (inactive),-1.34
